From PubChem BioAssay (NCATS) come the findings set out here.

Inconclusive results are not listed. Unmarked numbers belong to inactive results. Activity calls are given as the source filed them. Calls follow the shape of the dose curve; as a rule, active = well fitted inhibition curve with a large enough effect in the repeat runs; inconclusive = weak or mixed curves; inactive = flat fitted curve, though single readings scatter.
% is scaled to controls: 0 for no effect and ±100 for the full control effect; potency is read from the fitted curve at half-maximal effect.

For this assay, the target named is Cytochrome P450 2D6 (Homo sapiens) (UniProt P10635). Put plainly: Cytochrome P450 family 2 subfamily D member 6 (CYP2D6) small molecule antagonists: luciferase biochemical (cell-free) qHTS assay (AID 1645840). Also: nearly all actives have a fitted effect of over 55% in size. The note with it: P450-Glo CYP2D6 enzyme, luciferin luminescence, 1 h; series mostly up to 57.4 µM; activity change, negative = inhibition: at the top concentration. A digest of the protocol: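 P450-Glo CYP2D6 system: proluciferin substrate converted by enzyme to luciferin, read by luminescence proportional to activity. Enzyme-substrate mix with compound 10 min at room temperature, then NADPH regeneration 1 h before detection reagent.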
Cytochrome P450 2D6 (Homo sapiens), sequence (P10635 whole entry, looked up): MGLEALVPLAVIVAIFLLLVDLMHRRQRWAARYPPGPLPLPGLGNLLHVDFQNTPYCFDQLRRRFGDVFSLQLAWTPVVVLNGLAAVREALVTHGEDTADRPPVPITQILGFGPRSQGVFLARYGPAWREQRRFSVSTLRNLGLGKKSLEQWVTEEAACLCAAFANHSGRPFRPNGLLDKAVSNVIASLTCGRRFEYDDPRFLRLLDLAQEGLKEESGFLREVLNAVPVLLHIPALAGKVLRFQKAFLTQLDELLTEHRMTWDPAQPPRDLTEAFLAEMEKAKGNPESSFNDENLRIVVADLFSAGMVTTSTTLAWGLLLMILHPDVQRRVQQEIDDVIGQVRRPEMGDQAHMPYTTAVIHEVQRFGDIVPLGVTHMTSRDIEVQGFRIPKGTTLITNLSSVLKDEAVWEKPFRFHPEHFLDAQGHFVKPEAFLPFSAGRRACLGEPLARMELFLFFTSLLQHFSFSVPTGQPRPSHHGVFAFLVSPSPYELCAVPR
For orientation: In qHTS, concentration-response curves come from the screen itself.
Take `CC1(C#N)CCN(c2c(C(=O)N3CCN(S(C)(=O)=O)CC3)cnc3ccc(F)cc23)CC1`: the “activity change, negative = inhibition” value is 3.72%.
Take `CC1(C#N)CCN(c2c(C(=O)N3CCC(C(=O)C4CC4)CC3)cnc3c(F)cc(F)cc23)CC1`: the Potency is 16.9 µM (active).
In the case of `COc1ccccc1OCCn1c(NC(=O)c2ccccc2Cl)nc2ccccc21`, the “activity change, negative = inhibition” value is 32.6%.
In the case of `CCOc1ccc(CCNC(=O)C2CCCN(c3nnc(C)c4c(C)n(-c5ccccc5)nc34)C2)cc1` (stereo not given), the Potency is 4.77 µM (active).
As to `COc1ccc(C(=O)Oc2ccc(C(c3c(C)[nH][nH]c3=O)c3c(C)[nH][nH]c3=O)cc2)cc1`, the “activity change, negative = inhibition” value is 6.78%.
In the case of `CC(CCC(=O)O)C1CC[C@H]2C3[C@H](O)C[C@@H]4C[C@H](O)CCC4(C)[C@H]3C[C@H](O)C12C` (stereo not given in full), the “activity change, negative = inhibition” value was -0.4%.
As for `Cc1ccc(CNC(=O)C2CCN(S(=O)(=O)c3c(C)noc3/C=C/c3ccccc3F)CC2)o1`, the “activity change, negative = inhibition” value was -27.3%.
As to `Cc1ccccc1CNC(=O)CCCn1c(=O)c2cccn2c2ccccc21`, the Potency is 6.74 µM (active).
Consider `C=CCNCCCCCC[N+](C)(C)C`, for which the “activity change, negative = inhibition” value was 3.76%.
With `O=c1c2c(on1Cc1ccccc1)CCNCC2`, the “activity change, negative = inhibition” value is -10.2%.
Turning to `CCc1ccc(S(=O)(=O)NCc2ccc3c(c2)CCN3C(=O)c2ccc(C)cc2)cc1`, the Potency is 5.35 µM (active).
As to `COc1ccc(-c2noc(CCCC(=O)Nc3cccc(Cl)c3C)n2)cc1`, the “activity change, negative = inhibition” value is -1.6%.
For the compound `O=C(CC1N=C2c3ccccc3N=C(SCc3ccc(Cl)cc3)N2C1=O)NCCc1ccccc1` (stereo not given), the Potency is 2.13 µM (active).
Take `Cc1ccc(Cn2c(CN3CCC(C(=O)NCCc4ccccc4)CC3)cc3ccccc32)cc1`: the Potency was 0.0477 µM (active).
As for `O=c1cc2nc(-c3cccs3)nc(SCCOc3ccc(Cl)cc3)n2[nH]1`, the “activity change, negative = inhibition” value is 7.32%.
